According to PubChem BioAssay (NCI):
The panel holds about 83,000 compounds, 20% with a hit somewhere; the sample as a whole holds those more often.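 The endpoint reported here, percent growth, reads 100 for growth as untreated, 0 for no net growth and -100 for all cells dead.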

Columns and labels:
Experiment in all cases: NCI-60 one-dose screen, 48 h (100 = growth as untreated, 0 = no growth, -100 = all killed); active means growth percent below 10; inactive means the rest
[1] = tested on: HCT-15 colon; settings: 10 µM unless noted
[2] = tested on: HT29 colon; settings: 10 µM unless noted
[3] = tested on: SNB-75 CNS; settings: 10 µM unless noted
[4] = tested on: SNB-19 CNS; settings: 10 µM unless noted
[5] = tested on: U251 CNS; settings: 10 µM unless noted
[6] = tested on: PC-3 prostate; settings: 10 µM unless noted
[7] = tested on: SK-MEL-5 melanoma; settings: 10 µM unless noted
[8] = tested on: UACC-62 melanoma; settings: 10 µM unless noted
[9] = tested on: SK-MEL-28 melanoma; settings: 10 µM unless noted
[10] = tested on: LOX IMVI melanoma; settings: 10 µM

Measured: growth

Cc1ccccc1NC(=O)Oc1ccc(Cl)cc1C(=O)c1ccccc1
inactive: [1] 94.1% | [2] 100% | [3] 77.7% | [4] 96% | [5] 87.6% | [6] 95.2% | [7] 97.3% | [8] 85.4% | [9] 106%

CC(C)Sc1ncnc2nc[nH]c12
inactive: [1] 103% | [2] 113% | [3] 115% | [4] 99.5% | [5] 107% | [6] 91.6% | [7] 104% | [8] 93.3% | [9] 82.8%

CCOC(=N)CC(=O)Nc1cccc(C)c1Cl
inactive: [1] 100% | [2] 116% | [3] 86% | [4] 109% | [5] 103% | [6] 93.6% | [7] 94.9% | [8] 93.9% | [10] 93% | [9] 105%

C=CCN1CCCC1=O
inactive: [1] 104% | [2] 96.3% | [3] 70.2% | [4] 93.1% | [5] 102% | [6] 94.6% | [7] 101% | [8] 86.1% | [10] 108% | [9] 108%

CC(=O)OCC1OC(n2cnc3c(=S)nc(N)[nH]c32)C(OC(C)=O)C1OC(C)=O (centres undefined)
inactive: [1] 79.3% | [2] 74.6% | [3] 56% | [4] 99.9% | [5] 93.1% | [6] 104% | [7] 99.4% | [8] 65.2% | [10] 19.7% | [9] 114%

Cc1ccc([N+](=O)[O-])c(C)n1
inactive: [1] 97.9% | [2] 108% | [3] 77.8% | [4] 105% | [5] 102% | [6] 89.7% | [7] 114% | [8] 107% | [10] 103% | [9] 99.6%

Cc1ccc(S(=O)(=O)NC(=O)NCCSSCCNC(=O)NS(=O)(=O)c2ccc(C)cc2)cc1
inactive: [1] 96.7% | [2] 108% | [3] 85.5% | [4] 99.4% | [5] 98.6% | [6] 96.6% | [7] 97.8% | [8] 101% | [9] 109%

CN(C)c1ccc2c(N(C)C)cc(N(C)C)nc2c1
inactive: [1] 92% | [2] 34.4% | [3] 92.5% | [4] 84.5% | [5] 90.8% | [6] 72.6% | [7] 100% | [8] 81.9% | [10] 87.7% | [9] 84.4%

CN(C)c1ncnc2c1cnn2C
inactive: [1] 113% | [2] 109% | [3] 90.7% | [4] 99.1% | [5] 101% | [6] 85.2% | [7] 97.2% | [8] 92.9% | [10] 94.9% | [9] 112%

O=C(O)Cc1ccc(Cl)cc1
inactive: [1] 112% | [2] 107% | [3] 102% | [4] 108% | [5] 104% | [6] 85.7% | [7] 114% | [8] 110% | [10] 103% | [9] 132%

ON1CCCC1
inactive: [1] 101% | [2] 95.3% | [3] 83.2% | [4] 103% | [5] 100% | [6] 101% | [7] 109% | [8] 105% | [10] 94.8% | [9] 106%

N#C/C(=C\NC(=S)N=Nc1c(O)[nH]c2ccccc12)c1nc2ccccc2s1
inactive: [1] 101% | [2] 106% | [3] 85.1% | [4] 104% | [5] 92.5% | [6] 86.1% | [7] 94.9% | [8] 94.3% | [9] 112%

Cc1ccccc1CC(N)C(=O)O (centres undefined)
inactive: [1] 117% | [2] 107% | [3] 91.4% | [4] 108% | [5] 102% | [6] 90.4% | [7] 117% | [8] 103% | [10] 106% | [9] 115%

O=C(CCCl)OCCOc1ccccc1
inactive: [1] 105% | [2] 102% | [3] 96.1% | [4] 108% | [5] 99.9% | [6] 95.9% | [7] 108% | [8] 108% | [9] 107%

OCC1OC(n2ccc3c2ncn2ncnc32)C(O)C1O (centres undefined)
inactive: [1] 26.9% | [2] 14.2% | [3] 58.6% | [4] 50.3% | [5] 78.6% | [6] 14.6% | [7] 45.4% | [8] 61.2% | [9] 92.5%
